Results from PubChem BioAssay AID1159580 (chemical genetic matrix, 2015).
Out of some 5,500 compounds screened, about 2,000 (36%) were called active. Another 18% or so got no clear call; they are omitted. Rule as the data show it: active = normalized growth mostly below about 0.91 (no sharp cut-off); inconclusive = no clear call, values can overlap the other calls; inactive = mostly above about 0.92. The list shows a part of the results.

Assay: chemical genetic growth profiling, strain panel (AID 1159580);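 also: tested at 20 µM; growth read once vehicle control cultures reached saturation at 30 °C; 1 = growth at the plate median or of vehicle wells; lower values mean less growth of the strain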
Settings: S. cerevisiae deletion strains, growth OD

Measured: normalized growth

CCCC[C@@]1(C2CCCC2)Cc2cc(OCC(=O)O)c(Cl)c(Cl)c2C1=O
inactive: locus YAL013W, strain DEP1, active compounds read low 1.02 | locus YAL040C, strain CLN3, active compounds read low 1 | locus YCL061C, strain MRC1 (second series), active compounds read low 1 | locus YDR363W, strain ESC2, active compounds read low 0.989 | locus YER002W, strain NOP16, active compounds read low 1.05 | locus YGR078C, strain PAC10, active compounds read low 1.02 | locus YGR229C, strain SMI1, active compounds read low 1.03 | locus YMR263W, strain SAP30, active compounds read low 1 | locus YNL153C, strain GIM3, active compounds read low 1.01 | locus YNL175C, strain NOP13, active compounds read low 0.986 | locus YNL197C, strain WHI3, active compounds read low 0.959 | locus YNL224C, strain SQS1, active compounds read low 0.989 | locus YOR083W, strain WHI5 (second series), active compounds read low 1 | locus YPL241C, strain CIN2, active compounds read low 1
